Screening results from PubChem BioAssay.
KB-V1 cytotox: kills drug-selected multidrug resistant KB-V1 cells; KB-V1 MDR cells viability, CellTiter-Glo, 72 h; Potency, µM (titrated, usually from 46.1 µM), actives largely listed as cytotoxic; 400,000 tested, 3.4% active; AID 1347076; further: on the % scale 0 is the no-effect control and ±100 the full control effect; nearly all actives have a fitted effect of over 60% in size
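Drug-selected KB-V1 cells, grown in DMEM lacking phenol red with 10% FBS, receive compound titrations; after three days at 37 degrees C, surviving cell ATP is quantified by CellTiter-Glo luminescence and responses normalized and curve-fitted.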
HT1080 IDH1KD tx: toxicity to HT-1080 IDH1 knockdown cells (counter line); Potency, µM (highest dose often 46.1 µM), for inactives: top-dose activity, negative = toxicity, most hits filed as cytotoxic; HT-1080 IDH1 knockdown viability, ATP luminescence, 48 h; 360,000 tested, 2% active;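 further: 0% = DMSO wells and -100% = cell-free medium wells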
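IDH1KD HT-1080 cells, 750/well, RPMI + 5% FBS; compound pinned after 2 h settling; 48 h, 37 °C; CellTiter-Glo luminescence; % activity normalised to DMSO and no-cell wells; curves fitted, classed by r2 and efficacy.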
KB-3-1 tox: kills parental KB-3-1 adenocarcinoma cells. KB-3-1 viability, CellTiter-Glo ATP luminescence, 72 h. Potency, µM (doses to about 46.1 µM), most hits filed as cytotoxic. 400,000 tested, 1.4% active; further: on the % scale 0 is the no-effect control and ±100 the full control effect; nearly all actives have a fitted effect of over 60% in size
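Viability of parental KB-3-1 cells, measured by CellTiter-Glo luminescence, followed a 72 h incubation at 37 °C with pinned compounds in phenol-red-free DMEM containing 10% FBS.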
MCF10A rerep: DNA re-replication induction in MCF 10a cells | MCF 10A DNA re-replication, Hoechst nuclear intensity, 48 h | Potency, µM (series often up to 46.1 µM), for inactives: top-dose activity, positive = re-replication, most hits filed as activators | 350,000 tested, 2.9% active; further: % of control where 0% means no effect; nearly all actives have a fitted effect of over 50% in size
HT1080-NT tox: kills 2HG-producing HT-1080-NT fibrosarcoma cells. AID 686970. 360,000 tested, 1.6% active. HT-1080-NT fibrosarcoma viability, CellTiter-Glo ATP luminescence, 48 h. Potency, µM (highest dose often 46.1 µM), for the others: top-dose activity, negative = less viability, usual class: cytotoxic;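 further: NT is the 2HG producing partner of a matched IDH1 knockdown line; 0% = DMSO-treated cells and -100% = media-only wells without cells; nearly all actives have a fitted effect of over 55% in size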
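HT-1080-NT; 750 cells/well; 5% FBS RPMI; 48 h compound, 37 degrees C; CellTiter-Glo luminescence; curve fitting and curve-class assignment.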
SW480 rerep: DNA re-replication induction in SW480 cells. 340,000 tested, 1.8% active. Potency, µM (highest dose often 46.1 µM), for the others: top-dose re-replication activation, usual class: activators. SW480 DNA re-replication, Hoechst DNA content imaging, 48 h. AID 624297; further: % of control where 0% means no effect; nearly all actives have a fitted effect of over 55% in size
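250 cells/well; 23 nL cpd via pin tool; 48 hr, 37 C, 5% CO2; Hoechst 40 min; imager read of total nuclear intensity, ex 405/em 500-530 nm.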
The depositor's hits bear a star; i = inactive; ? = inconclusive; / = not tested or not shown; [ ] = remark or other dose. An excerpt weighted towards active compounds, which were near 7.9% of everything screened. The call rests on the fitted dose curve; in most records, active means well fitted curve in the direction sought with a large enough effect; inconclusive means small, poorly fitted or top-dose-only effect, or another doubt; inactive means no such curve, though single readings can be large; an effect the other way counts as inactive or inconclusive. Potency means the concentration at half of the fitted maximal effect.

SMILES | KB-V1 cytotox | HT1080 IDH1KD tx | KB-3-1 tox | MCF10A rerep | HT1080-NT tox | SW480 rerep
Cc1cc(Br)cc(C)c1NC(=O)c1sc2ncn(Cc3cccc(F)c3)c(=O)c2c1C | i | / | i | / | / | /
CCn1c(Cl)c(C=O)s/c1=N\S(=O)(=O)c1ccccc1 | ? | 8.2µM* | ? | 1.16µM* | 13µM* | 14.6µM*
O=C(c1ccc2c(c1)OCCO2)C1CCN(C(=O)Nc2ccc(F)cc2)CC1 | 23.1µM* | -3.9% | i | 3.8% | -9.4% | 12.7%
Cc1csc2nc(COC(=O)COc3ccccc3F)cc(=O)n12 | i | / | i | / | / | /
CC(C)c1ccc(/C=C/C(=O)NC(=S)NN2CCOCC2)cc1 | i | -4.6% | i | 2.7% | -8.6% | ?
O=S(=O)(c1ccccc1Cl)N1CCCC(c2nc(-c3cccnc3)no2)C1 (stereo unspecified) | 7.31µM* | -0.8% | i | -3.3% | 0.1% | -3.8%
COc1ccc2cc(C(=O)/C=C/c3cc(OC)c(OC)c(OC)c3)ccc2c1 | i | ? | i | 13µM* | ? | 20.6µM*
C#CCN(C[C@@H]1[C@@H](OC(=O)NCc2ccc(OC)c(OC)c2)[C@@H](OC(=O)NCc2ccc(OC)c(OC)c2)Cn2c(=O)ccc(=O)n21)S(=O)(=O)c1ccc(C)cc1 | i | 20.6µM* | ? | / | 9.2µM* | /
CCN(CC(=O)NCCc1ccc(Cl)cc1)Cc1nc2ccccc2c(=O)[nH]1 | ? | 0.0% | ? | 13.4% | -14.3% | 2.8%
CCn1c(/C=C\c2ccccc2C)nc2ccccc2c1=O | ? | 2.8% | i | 0.3% | -1.1% | 19.0%
COc1ccc(NC(=O)/C(C#N)=C/C=C/c2ccco2)cc1 | 13µM* | ? | 7.31µM* | 14.6µM* | ? | 8.2µM*
CCOc1ccc(OCCC(=O)N2CCc3cc(OC)c(OC)cc3C2)cc1 | ? | 3.4% | i | 5.6% | 3.6% | -1.8%
O=C(NC1CC1)C1=C[C@H](c2ccc3c(c2)OCO3)C[C@H](OCc2ccc(CO)cc2)O1 | i | 3.8% | i | 6.7% | 7.1% | ?
COc1ccccc1NS(=O)(=O)c1ccc(Cl)c(NC(=O)CN2C(=O)c3ccccc3C2=O)c1 | i | 6.1% | i | -1.5% | 10.1% | 1.2%
CCOC(=O)C1(C)CCCCN1C(=O)c1ccoc1 (stereo unspecified) | i | 12.7% | i | / | 13.3% | /
Cc1ccc(CNC(=O)C2(C)CCN2C(=O)Cc2ccc(C(C)(C)C)cc2)cc1 (stereo unspecified) | i | ? | i | / | ? | /
S=P(N1CC1)(N1CC1)N1CC1 | i | -1.0% | i | ? | 22.8% | 2.06µM*
CCOc1ccccc1N1CC(c2nc3ccccc3n2CCOc2ccc(OC)cc2)CC1=O (stereo unspecified) | 5.8µM* | / | i | / | / | /
CC#CC[N+](C)(C)CCCCCCCCCC | i | ? | 5.8µM* | -0.3% | -27.0% | 20.6%
COc1ccc(NC(=O)CSc2nnc(Cc3ccccc3)c(=O)n2N)cc1OC | i | 0.7% | i | 28.0% | -12.1% | 88.2%
CCCCCCCCCC(=O)N[C@H](CN1CCOCC1)[C@H](O)c1ccccc1 | ? | ? | i | -7.3% | 16.4µM* | -7.3%
CCC(c1nnnn1-c1ccc2c(c1)OCCO2)N1CCN(c2ccc(F)cc2)CC1 (stereo unspecified) | 10.3µM* | ? | ? | / | -12.4% | /
Cc1ccc(-n2nnnc2SCC(=O)N2CCCCC2)cc1 | 9.2µM* | -1.2% | i | 0.9% | 2.5% | -4.2%
Cc1ccc(C(=O)NC(=S)NNC(=O)c2ccccc2O)cc1 | i | ? | i | ? | ? | -1.8%
O=C(Cc1cccc2ccccc12)Nc1ccc(Br)cc1C(=O)O | ? | -8.0% | ? | -2.3% | -0.9% | -8.1%
SMILES | KB-V1 cytotox | HT1080 IDH1KD tx | KB-3-1 tox | MCF10A rerep | HT1080-NT tox | SW480 rerep
Cc1cc(NC(=O)c2noc3c2CCc2ccccc2-3)no1 | i | 2.8% | i | 2.0% | 1.5% | -5.2%
CCc1noc(C)c1C(=O)OCC(=O)c1ccc(OC)c(OC)c1 | i | -2.0% | i | 3.2% | 1.9% | -12.4%
CCc1ccc(/C=C/c2c([N+](=O)[O-])c(=O)n(C)c(=O)n2C)cc1 | i | ? | i | 13µM* | ? | ?
Cc1ccc(NS(=O)(=O)c2cc(C(=O)N3CCc4ccccc4C3)ccc2Cl)cc1 | 16.4µM* | -24.5% | i | ? | ? | ?
O=C(COc1ccc(Cl)cc1)OCc1cc(=O)n2nc(C3CC3)sc2n1 | i | / | i | / | / | /
CC1(C)CC(=O)C2=C(C1)Oc1nc3ccccc3cc1C2C(C#N)C#N (stereo unspecified) | ? | 23.1µM* | 20.6µM* | 9.2µM* | 18.4µM* | ?
CCOc1cc(C)c(S(=O)(=O)NC2CCCCC2)cc1C | ? | -6.3%[9.24 µM] | ? | -1.7% | -15.4% | -0.9%
CN(Cc1ccccc1)C(=O)c1cc(-c2ccc(Br)cc2)on1 | 14.6µM* | -26.5% | ? | -2.8% | 9.4% | 2.5%
CCOc1cc(NC(=O)c2ccccc2OC)c(OCC)cc1NC(=O)c1ccccc1 | i | 15.3% | ? | ? | 9.2% | 14.6µM*
CC(C)OC(=O)c1cc2c(ccn2C)n1CC(=O)N(Cc1ccccc1)c1ccccc1 | 14.6µM* | -28.3% | ? | 18.4µM* | -6.9% | ?
COc1ccc(NC(=O)Cn2c(=O)oc3cc(S(=O)(=O)N4CCC(C)CC4)ccc32)c(OC)c1 | i | / | ? | / | / | /
Nc1ccccc1N=Nc1ccccc1N | ? | ? | i | -32.0% | -17.1% | -26.2%[9.22 µM]
Cc1ccc2[nH]c3c(c2c1)CCCC3=O | 1.84µM* | -6.2% | 1.84µM* | -3.8% | -7.4% | 4.3%
COc1ccc(NC(=O)c2ccccc2C(=O)N2CCCCC2)cc1 | i | -1.4% | i | 10.1% | 1.4% | 10.1%
O=S(=O)(Cc1cc(Cl)nc(-c2ccccc2)n1)c1ccccc1 | i | ? | i | 20.6µM* | 2.0% | ?
Cc1cc(C)n2nc(CC#N)c(C#N)c2n1 | ? | 27.8% | i | 0.9% | 14.8% | 1.6%
